Most compounds without a hit are left out; they make up all but 0.51% or so of the library.
FMDV antiviral = Primary qHTS Assay for Foot and Mouth Disease Virus Antivirals against NCGC Sytravon and CBC Compound Libraries: Firefly Luciferase Signal; FMDV antiviral cell assay, firefly luciferase signal; Potency, µM (highest dose often 57.5 µM), for the others: top-dose activity change, negative = inhibition, hits mostly inhibitors; 120,000 tested, 0.23% active; also: nearly all actives have a fitted effect of over 60% in size
FMDV Renilla = Primary qHTS Assay for Foot and Mouth Disease Virus Antivirals against NCGC Sytravon and CBC Compound Libraries: Renilla Luciferase Signal | FMDV replicon cells, Renilla luciferase signal | Potency, µM (doses to about 57.5 µM), inactives show at the highest dose activity change, negative = inhibition, hits mostly inhibitors | 120,000 tested, 0.32% active | AID 1745857, 2022; also: nearly all actives have a fitted effect of over 55% in size
An asterisk follows results filed as active; ? = inconclusive; ! = not active in a repeat; [ ] = dose if it differs, or a comment. Calls follow the shape of the full dose curve. % is scaled to controls: 0 for no effect and ±100 for the full control effect; potency is read from the fitted curve at half-maximal effect.

SMILES	FMDV antiviral	FMDV Renilla
O=C(Nc1cccc(Cl)c1)c1nc2ccccc2nc1N1CCCC1	-4%	3%
Cn1c(=O)c2c(nc(NCC(O)CO)n2Cc2c(F)cccc2Cl)n(C)c1=O (stereo not drawn)	-2%	-11%
O=C(Nc1ccc2ccccc2n1)c1ccc(S(=O)(=O)N2CCCCC2)cc1	?	32µM*
CCN1CCN(c2ncnc3c2cnn3-c2cc(Cl)ccc2C)CC1	-11%	-12%
Cc1cccc(NC(=O)c2nc(S(C)(=O)=O)ncc2Cl)c1	?	35µM*
O=C(Nc1cccc(Cl)c1)C1CC(c2ccccc2)=NO1 (stereo not drawn)	0%	107%
COC(=O)c1ccc(COc2ccc3c(-c4ccc(F)cc4)noc3c2)cc1	16%	16%
CC(C)CCN1CCN(c2nc3c(c(=O)[nH]c(=O)n3C)n2Cc2ccc(Cl)c(Cl)c2)CC1	-15%	-16%
Cn1nc(CC(=O)Nc2ccc(F)cc2Cl)c2ccccc2c1=O	?	7.1µM*
COc1ccc(OC)c2c1cc(C(=O)NCCC(=O)Nc1ccc3c(c1)OCCO3)n2C	70%	-5%
O=C(Nc1nc(-c2ccc(Cl)cc2Cl)cs1)C1CCN(C(=O)c2ccco2)CC1	?	35µM*
Cc1cccc(NC(=O)CC2(C(=O)O)CCCCC2)c1	6%	6%
S=C1NC2=C(CCc3ccccc32)C(c2ccc(Cl)cc2)N1 (stereo not drawn)	12%	7%
O=C(Nc1ccc(Br)cc1)c1cccc(S(=O)(=O)N2CCc3ccccc32)c1	32µM*	4µM*
O=C(CSc1nnc(N2CCOCC2)n1-c1cccc(F)c1)N(Cc1ccco1)C1=CCCCC1	-12%	8%
Cc1ccccc1C(=O)NC12CC3CC(CC(C3)C1)C2	21%	37%
Cc1cccc(-n2nnnc2C2(Nc3ccccc3C)CCCC2)c1	13%	92%
CCNc1c(NC(=O)Nc2ccc(F)cc2F)c(=O)oc2ccccc12	4%	-2%
N#Cc1c(NC(=O)c2nn(-c3ccccc3)c(=O)c3ccccc23)sc2c1CCCC2	-4%	1%
O=C(c1cccs1)c1cn(CCOc2ccccc2F)c2ccccc12	21%	7%
CCS(=O)(=O)N1CCC(C(=O)N2CCN(c3cc(Cl)ccc3C)CC2)CC1	-19%	-25%
CC(C)CCCC(C)NC(=S)NN (stereo not drawn)	-6%	-5%
COc1ccc(OC(=O)CSc2nnc(-c3ccc(F)cc3)o2)cc1	-10%	-5%
CC(C)(C)c1ccc2c(c1)OCCOCCOc1cc(C(C)(C)C)ccc1OCCOCCO2	28µM*	18µM*
Cc1cc(NCc2ccccc2Cl)n2cnnc2n1	?	16µM*
SMILES	FMDV antiviral	FMDV Renilla
COc1ccc(CCNc2oc(COc3cccc(C)c3)nc2C#N)cc1OC	-9%	-14%
CCN(CC)S(=O)(=O)NCc1ccnc(N2CCN(c3ccc(F)cc3)CC2)c1	?	10µM*
Cc1ccc(Cl)cc1-n1ncc2c(NC3CCCCC3)ncnc21	?	25µM*!
CCN(CC)C(C)CN1c2ccccc2Sc2ccccc21 (stereo not drawn)	17%[11.5 µM]	-1%
Cc1ccc(OCCn2cc(C(=O)C3CC3)c3ccccc32)cc1	68%	41%
Cc1ccsc1/C=C(/CC(=O)O)c1nc2ccccc2o1	0%	5%
CCc1ccccc1NC(=O)NCc1ccc2c(c1)CCN2C(=O)c1ccccc1	-21%	-16%
CCCNC(=O)CCc1nc(-c2ccccc2)c(-c2ccccc2)o1	9%	9%
CN(CC(=O)NC(=O)NCc1ccco1)Cc1cccc(Cl)c1Cl	7%	-3%
O=C(c1ccnc(Cl)c1)N1CCC(c2nc3cc(C(F)(F)F)ccc3s2)CC1	11µM*	?
Clc1ccc(-n2ncc3c(NC4CCCCCCCCCCC4)ncnc32)cc1	5%	-5%
Nc1nc(Nc2ccc(F)cc2)sc1C(=O)c1ccccc1Cl	0%	-34%
CN(CCOc1cccc(Cl)c1)Cc1cc(=O)oc2cc(O)ccc12	-3%	4%
CC(=O)N1CCCc2ccc(NC(=O)c3ccc(C(F)(F)F)cc3)cc21	3.2µM*	1%
CCNc1nc2c(c(=O)n(C)c(=O)n2C)n1CC(O)COc1ccccc1 (stereo not drawn)	-1%	-11%
Cc1nc2nncn2c(NCc2ccc(Cl)cc2)c1C	?	1.4µM*
Cc1sc(NC(=O)c2cccs2)c(C(c2cccnc2)N2CCOCC2)c1C (stereo not drawn)	58%	-1%
Cc1ccc(-c2nc3ccccc3n2Cc2cccc(F)c2)o1	64%	0%
COc1ccc(C(=O)Nc2nnc(SCc3cc(=O)c4cc(C)cc(C)c4[nH]3)s2)cc1	12%	-10%
